PubChem BioAssay AID1159580 (chemical genetic matrix, 2015)
Among all 5,500 compounds or so, about 2,000 (36%) were called active. Another 18% or so got no clear call; they are omitted. No stated cut-off is given here; in the data, active means normalized growth mostly below about 0.91 (no sharp cut-off); inconclusive means no clear call, values can overlap the other calls; inactive means mostly above about 0.92. Some of the results follow.

Experiment: chemical genetic growth profiling, strain panel (AID 1159580);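 further: tested at 20 µM; growth read once vehicle control cultures reached saturation at 30 °C; 1 = growth at the plate median or of vehicle wells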
Details: S. cerevisiae deletion strains, growth OD

Measured: normalized growth

C=C[C@@]1(C)CC(=O)[C@@]2(O)[C@](C)(O1)[C@@H](O)[C@@H](O)C1C(C)(C)CC[C@H](O)[C@@]12C (stereo partly drawn)
inactive: locus YHR030C, strain SLT2, stronger effect = lower value 0.962 | locus YHR079C, strain IRE1, stronger effect = lower value 0.971 | locus YJL095W, strain BCK1, stronger effect = lower value 0.989 | locus YJR066W, strain TOR1, stronger effect = lower value 0.957 | locus YLR113W, strain HOG1, stronger effect = lower value 0.992 | locus YNL183C, strain NPR1, stronger effect = lower value 0.995 | locus YOR231W, strain MKK1, stronger effect = lower value 0.992 | locus YPL256C, strain CLN2, stronger effect = lower value 0.976
